An excerpt weighted towards active compounds, which were near 3.3% of everything screened.
eIF4E 4G PPI: eIF4E/eIF4G interaction inhibition in translation initiation | P63073+Q04637 | TR-FRET eIF4E-eIF4GI(517-606) binding, 2 h | inhibition, % at 21.7 µM | 220,000 compounds, 0.37% hits | AID 782;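 further: 0% = full FRET control wells and 100% = background wells lacking eIF4GI fragment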
Mcl1-Bid inh: disrupts binding of human Mcl-1 to Bid peptide. inhibition, % at 21.7 µM. TR-FRET Mcl-1/Bid-Dy647 peptide binding, 1536-well. 220,000 compounds, 0.97% hits. Q07820;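 active means compounds that cut the binding signal by more than half at the single screening dose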;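 further: His-tagged Mcl-1 with europium anti-His antibody binding Bid BH3 peptide; 0% = Mcl-1 plus peptide wells and 100% = peptide-only wells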
Mcl1 Noxa PPI: Mcl-1/Noxa interaction inhibition. Q07820. TR-FRET Mcl-1/Noxa peptide binding, 2 h. 220,000 compounds, 1.5% hits. inhibition, % at 21.7 µM;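 active means compounds that cut the protein-peptide binding signal by more than 50% relative to plate controls in a single-dose test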;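 further: His-tagged Mcl-1 with rhodamine Noxa BH3 peptide and terbium anti-His antibody; 0% = Mcl-1 plus Noxa peptide wells and 100% = peptide-only wells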
14-3-3 Bad PPI: disrupts binding of bovine 14-3-3 zeta to phospho-Bad peptide | 220,000 compounds, 0.71% hits | AID 781 | TR-FRET 14-3-3zeta/Dy647-pBad peptide displacement, 1 h | inhibition, % at 21.7 µM;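 active means inhibition above about 70%, limit read from the data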;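 further: 0% = full 14-3-3 plus peptide FRET controls and 100% = background without 14-3-3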
Mcl-1 Bim block: inhibitors of Bim-Mcl-1 interaction, human; AID 1009; Q07820; 190,000 compounds, 0.1% hits; Bead-based flow cytometry, Bim peptide-Mcl-1 binding; inhibition, % at 10 µM; in the data active means inhibition above about 40%;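 further: 0% = no compound tracer wells and 100% = peptide blocker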
p47phox inh: p47phox (human) inhibition; P14598; p47phox/p22phox peptide binding, fluorescence polarization, 2 h; inhibition, % at 24.7 µM; 220,000 compounds, 0.53% hits;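 further: 0% = p47phox with labelled peptide and 100% = labelled peptide alone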
* = called active by the depositor; . = not tested or not shown; + = active, no number; [ ] = dose if it differs, or a comment.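 How the source made its calls, unless noted: active means inhibition above about 30% (limit read from the data); inactive means the rest.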

SMILES | eIF4E 4G PPI | Mcl1-Bid inh | Mcl1 Noxa PPI | 14-3-3 Bad PPI | Mcl-1 Bim block | p47phox inh
O=C(O)CCCC(=O)NCc1c(Cl)cccc1Sc1ccc(Cl)cc1 | 3 | 10 | 0 | -4 | . | 34*
O=C1OC(c2ccco2)=N/C1=C\c1ccc(-c2cccc(C(F)(F)F)c2)o1 | -5 | -23 | 14 | -4 | -5 | -255
N#Cc1c(Nc2ccccc2)sc(C(=O)c2ccccc2)c1N | 13 | -43 | 10 | -8 | 0 | -19
CN(CCOc1ccc(NS(C)(=O)=O)cc1)CCc1ccc(NS(C)(=O)=O)cc1 | 3 | 84* | 1 | 0 | 1 | -10
Clc1nssc1=Nc1ccc(Br)cc1 | 51* | -14 | -6 | 31 | -1 | 20
CCCCNC(=O)COC(=O)c1cc(Br)ccc1Cl | 2 | -5 | -1 | 1 | -5 | -4
O=C(NCCc1ccccc1)N1CCCC(CNS(=O)(=O)Cc2ccccc2)C1 (centres undefined) | -3 | 10 | 54* | -6 | 0 | 10
Nc1scc2c(C(=O)N/N=C/c3ccc(Cl)cc3)nn(-c3ccccc3)c(=O)c12 | -6 | 4 | 94* | -3 | 1 | -12
CCOC(=O)C1=C(C)NC(=O)C(C(N)=O)C12CCCCC2 (centres undefined) | -1 | -9 | 57* | 3 | -1 | -5
CCCSc1nc(N)c2c3c(sc2n1)CN(C)CC3 | 0 | -36 | 32 | -2 | 0 | -10
CC(NC(=O)CN1CCc2ccccc21)c1ccccc1 (centres undefined) | 3 | -65 | 13 | -8 | -2 | -24
O=C(CN1CCN(c2ccc(F)cc2)CC1)NCC1CCCO1 (centres undefined) | 13 | -79 | 7 | -10 | -5 | -6
COc1ccc(CCNC(=O)COC(=O)Cc2ccc(OC)cc2)cc1 | 1 | 7 | -8 | -3 | -6 | 0
O=C(CSc1nccn1-c1ncc(C(F)(F)F)cc1Cl)c1ccc(Br)cc1 | -3 | -30 | -23 | -2 | -3 | -15
Cc1cc(-c2ccccc2)nc(=O)[nH]1 | 12 | 37 | 15 | 74* | -1 | -5
O=C(CC1S/C(=N/N=C/c2ccco2)NC1=O)Nc1ccccc1 (centres undefined) | 2 | -31 | 18 | -13 | -1 | -5
Cc1ccc(C(C[N+](=O)[O-])Sc2ccc(N)cc2)cc1 (centres undefined) | 3 | 17 | 0 | -4 | . | -13
O=c1c2c(nc3nc(NCc4cccc(Cl)c4)[nH]n13)CCC2 | -1 | -20 | -8 | 72* | -2 | -6
COCC(=O)N(CCc1ccc(OC)c(OC)c1)Cc1cc2cc(C)ccc2nc1Cl | 0 | -36 | 6 | -9 | 0 | -22
CS(=O)(=O)c1ccc2nc(NC(=O)c3ccc(NS(=O)(=O)c4ccc(F)c(F)c4)cc3)sc2c1 | -10 | 64* | 6 | 72* | . | -20
CCc1cc2c(=O)nc3n(c2s1)Cc1ccccc1/C3=C(/O)c1ccc(F)cc1 | -7 | -50 | 14 | -15 | -2 | -20
COC(=O)c1ccc(COn2nnc3ccccc32)cc1 | -1 | -9 | -4 | -2 | 0 | -7
CCN(CC)S(=O)(=O)c1cccc(N=Nc2c(O)c3ccccc3oc2=O)c1 | -6 | -36 | 24 | -2 | . | -18
O=C(CN1CCCCC1)Nc1c2c(nc3ccccc13)N(c1ccccc1)CC2 | 8 | -59 | -29 | 71* | 1 | 23
Cc1cccc(-n2ncc(C#N)c2N)c1 | . | -38 | -12 | . | -2 | 172*
SMILES | eIF4E 4G PPI | Mcl1-Bid inh | Mcl1 Noxa PPI | 14-3-3 Bad PPI | Mcl-1 Bim block | p47phox inh
CCOc1ccc2nc(N3C(=O)/C(=C/c4ccccc4)NC3=S)sc2c1 | 6 | -24 | -18 | 12 | -10 | -87
OC(CNCc1ccccc1Cl)C(F)(F)F (centres undefined) | 1 | -25 | 12 | 82* | 0 | -2
C/C(N)=C(/C#N)C(=O)CSc1nnc(Nc2c(C)cccc2C)s1 | 21 | -14 | 72* | 4 | -2 | -2
COc1ccc2[nH]c(=O)c(CN(C)C(=O)c3cccs3)cc2c1 | 5 | 29 | 8 | 10 | . | -3
C=CCN=C1SC(C)(C)C(=O)N1S(=O)(=O)c1ccc(C)cc1 | 1 | -22 | 7 | 95* | 1 | -4
CC1CCCCC12NC(=O)N(CC(=O)Nc1sc3c(c1C(N)=O)CCC3)C2=O (centres undefined) | 1 | -61 | 82* | -5 | -1 | -62
Cc1ccc(C(=O)Nc2nnc(CC(=O)N/N=C/c3ccncc3)s2)cc1 | 9 | 17 | 63* | 6 | -2 | 15
COc1cc(/C=N/NC(=O)c2ccc([N+](=O)[O-])cc2Cl)cc(Br)c1O | 17 | -42 | 82* | 6 | 9 | -2
COC(=O)c1c(NC(C)=O)sc2c1CCCC2 | 3 | -19 | 8 | -18 | 0 | -13
O=C(CC1S/C(=N/N=C/c2c[nH]c3ccc(OCc4ccccc4)cc23)NC1=O)Nc1ccccc1 (centres undefined) | 1 | 58* | 67* | 6 | -5 | 11
C=CCOC(=O)C1=C(C)NC(=S)NC1c1cccs1 (centres undefined) | 0 | -35 | 15 | -22 | 21 | -2
COc1cc2c(cc1OC)CN(Cc1ccc(OC)c(C)c1OC)CC2 | 2 | 19 | 6 | 34 | -1 | 6
O=C(c1ccccc1)c1ccc(OCCCCN2CCCCC2)cc1 | -5 | 43 | 21 | 74* | 0 | -1
O=C(CN1CCCCCC1)NCCc1ccc(F)cc1 | 3 | 44 | 7 | 75* | -4 | -8
CC(C)CN1CCC(C(=O)N2CCN(c3ccccc3F)CC2)CC1 | 1 | -5 | 29 | 38 | -5 | -9
O=C(c1ccccc1C(F)(F)F)N1CCN(S(=O)(=O)c2ccccc2)CC1 | 3 | -28 | -1 | -19 | 2 | -2
Cc1cc(O)c(/C=N/OCc2ccc(Cl)cc2Cl)c(=O)o1 | 76* | -16 | 21 | -7 | 0 | -3
CCOC(=O)C1CCN(C(=O)Nc2ccc3c(c2)nc(C)n3C)CC1 | -2 | -6 | . | -9 | -1 | -8
Cc1ccc(/C(CSc2nccn2-c2ncc(C(F)(F)F)cc2Cl)=N\O)cc1 | -11 | -17 | 11 | -4 | -7 | +
COc1cc2nc(SCc3ccc(Cl)cc3Cl)n(Cc3cccs3)c(=N)c2cc1OC | -2 | -37 | -47 | -14 | 0 | -50
CCOC(=O)C1=C(CP(=O)(c2ccccc2)c2ccccc2)NC(=O)NC1c1ccc(Cl)cc1 (centres undefined) | -8 | 7 | -3 | 2 | -3 | -6
COc1cc(/C=C2/SC(=S)N(CC3CCCO3)C2=O)ccc1O (centres undefined) | 0 | 72* | 13 | -14 | -1 | -200
Cc1cc(-c2ccccc2)nc(N(C)NC(=O)c2c(F)cccc2F)c1S(C)(=O)=O | 2 | -6 | 7 | 0 | -8 | 115*
